Our source for the inhibition values is ChEMBL document CHEMBL1961873, “Compounds: GSK PKIS; Assays: Nanosyn kinase panel” (2012).

Assay [1] addresses CDK3/Cyclin E (Homo sapiens) (UniProt P24864+Q00526). Particulars: at 1 µM.
For assay [2], the target named is Cyclin-dependent kinase 4 (Homo sapiens) (UniProt P11802). The note with it: at 0.1 µM.
Assay [3] shares this target. The note with it: at 1 µM.
In assay [4] the target is Cyclin-dependent kinase 5 (Homo sapiens) (UniProt Q00535). Particulars: at 0.1 µM.
Cyclin-dependent kinase 5 (Homo sapiens), sequence (Q00535 whole entry, looked up): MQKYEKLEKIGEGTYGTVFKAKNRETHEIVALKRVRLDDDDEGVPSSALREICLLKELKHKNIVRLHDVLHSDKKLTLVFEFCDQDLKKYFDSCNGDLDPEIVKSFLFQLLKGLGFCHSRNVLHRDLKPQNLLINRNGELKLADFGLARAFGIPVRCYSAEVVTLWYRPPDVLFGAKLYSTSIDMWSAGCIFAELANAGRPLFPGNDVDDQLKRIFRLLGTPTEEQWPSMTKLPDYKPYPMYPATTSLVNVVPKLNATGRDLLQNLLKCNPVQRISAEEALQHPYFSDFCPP
For assay [5] the target is unchanged. Particulars: at 1 µM.
Assay [6] addresses Cyclin-dependent kinase 6 (Homo sapiens) (UniProt Q00534). The note with it: at 0.1 µM.
For assay [7] the target is unchanged. The note with it: at 1 µM.
For assay [8], the target named is Dual specificity protein kinase CLK2 (Homo sapiens) (UniProt P49760). The note with it: at 0.1 µM.
Dual specificity protein kinase CLK2 (Homo sapiens), sequence (P49760 whole entry, looked up): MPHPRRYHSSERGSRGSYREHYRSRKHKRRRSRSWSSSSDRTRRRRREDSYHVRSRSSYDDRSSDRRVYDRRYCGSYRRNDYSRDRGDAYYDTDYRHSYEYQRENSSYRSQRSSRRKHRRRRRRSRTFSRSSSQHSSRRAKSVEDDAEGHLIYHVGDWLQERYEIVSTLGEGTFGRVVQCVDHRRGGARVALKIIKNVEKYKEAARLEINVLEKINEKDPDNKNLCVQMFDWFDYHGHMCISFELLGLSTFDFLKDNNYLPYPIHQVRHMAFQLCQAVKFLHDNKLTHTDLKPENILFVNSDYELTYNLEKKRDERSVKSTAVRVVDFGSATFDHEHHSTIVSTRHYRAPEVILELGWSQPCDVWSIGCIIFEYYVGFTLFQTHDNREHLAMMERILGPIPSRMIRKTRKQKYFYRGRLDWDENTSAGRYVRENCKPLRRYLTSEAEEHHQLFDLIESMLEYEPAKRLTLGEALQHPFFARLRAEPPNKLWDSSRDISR
The target is the same in assay [9]. Particulars: at 1 µM.
Assay [10] concerns the target Dual specificity protein kinase CLK3 (Homo sapiens) (UniProt P49761). Particulars: at 0.1 µM.
For assay [11] the target is unchanged. The note with it: at 1 µM.
Assay [12] concerns the target Dual specificity tyrosine-phosphorylation-regulated kinase 1A (Homo sapiens) (UniProt Q13627). The note with it: at 0.1 µM.
Assay [13] has the same target. Particulars: at 1 µM.
Assay [14] deals with Dual specificity tyrosine-phosphorylation-regulated kinase 1B (Homo sapiens) (UniProt Q9Y463). The note with it: at 0.1 µM.
Dual specificity tyrosine-phosphorylation-regulated kinase 1B (Homo sapiens), sequence (Q9Y463 whole entry, looked up): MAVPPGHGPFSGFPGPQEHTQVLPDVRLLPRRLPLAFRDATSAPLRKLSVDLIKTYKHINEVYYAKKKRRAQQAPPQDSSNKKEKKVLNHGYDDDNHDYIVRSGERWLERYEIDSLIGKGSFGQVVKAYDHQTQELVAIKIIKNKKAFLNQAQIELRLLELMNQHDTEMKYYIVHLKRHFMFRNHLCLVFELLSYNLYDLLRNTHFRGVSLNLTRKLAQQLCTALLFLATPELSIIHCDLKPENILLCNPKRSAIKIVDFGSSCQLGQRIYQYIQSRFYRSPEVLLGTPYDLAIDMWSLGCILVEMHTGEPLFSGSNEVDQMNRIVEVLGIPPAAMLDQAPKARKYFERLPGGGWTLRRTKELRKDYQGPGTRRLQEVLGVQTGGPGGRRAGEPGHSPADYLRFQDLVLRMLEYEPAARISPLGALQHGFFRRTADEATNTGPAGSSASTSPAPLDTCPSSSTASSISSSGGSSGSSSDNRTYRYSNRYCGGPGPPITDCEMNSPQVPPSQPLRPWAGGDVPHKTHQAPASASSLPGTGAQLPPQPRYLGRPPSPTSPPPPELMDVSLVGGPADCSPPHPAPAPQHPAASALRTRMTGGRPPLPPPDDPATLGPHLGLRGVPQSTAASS
Assay [15] shares this target. The note with it: at 1 µM.
The target in assay [16] is T1, Dual specificity tyrosine-phosphorylation-regulated kinase 2 (Homo sapiens) (UniProt Q92630).
T1 sequence (whole entry): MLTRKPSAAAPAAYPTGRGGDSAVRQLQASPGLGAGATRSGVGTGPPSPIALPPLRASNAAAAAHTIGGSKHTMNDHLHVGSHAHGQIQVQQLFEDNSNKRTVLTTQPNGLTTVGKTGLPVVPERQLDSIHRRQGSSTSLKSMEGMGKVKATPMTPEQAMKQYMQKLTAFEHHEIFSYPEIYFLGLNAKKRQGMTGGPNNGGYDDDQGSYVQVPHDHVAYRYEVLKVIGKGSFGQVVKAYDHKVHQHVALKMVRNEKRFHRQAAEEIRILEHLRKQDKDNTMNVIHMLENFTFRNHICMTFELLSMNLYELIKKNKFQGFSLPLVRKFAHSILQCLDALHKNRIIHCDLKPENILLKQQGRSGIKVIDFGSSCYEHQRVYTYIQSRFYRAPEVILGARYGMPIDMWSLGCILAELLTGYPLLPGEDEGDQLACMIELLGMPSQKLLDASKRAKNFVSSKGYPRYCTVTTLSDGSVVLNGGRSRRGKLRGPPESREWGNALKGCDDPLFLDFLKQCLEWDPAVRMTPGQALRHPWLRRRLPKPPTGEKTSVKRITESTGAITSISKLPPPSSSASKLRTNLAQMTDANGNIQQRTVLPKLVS
The note with it: at 0.1 µM.

For assay [17], the target named is T1, Dual specificity tyrosine-phosphorylation-regulated kinase 2 (Homo sapiens). Particulars: at 1 µM.
The target in assay [18] is Glycogen synthase kinase-3 alpha (Homo sapiens) (UniProt P49840). The note with it: at 0.1 µM.
Glycogen synthase kinase-3 alpha (Homo sapiens), sequence (P49840 2-483 limits assumed): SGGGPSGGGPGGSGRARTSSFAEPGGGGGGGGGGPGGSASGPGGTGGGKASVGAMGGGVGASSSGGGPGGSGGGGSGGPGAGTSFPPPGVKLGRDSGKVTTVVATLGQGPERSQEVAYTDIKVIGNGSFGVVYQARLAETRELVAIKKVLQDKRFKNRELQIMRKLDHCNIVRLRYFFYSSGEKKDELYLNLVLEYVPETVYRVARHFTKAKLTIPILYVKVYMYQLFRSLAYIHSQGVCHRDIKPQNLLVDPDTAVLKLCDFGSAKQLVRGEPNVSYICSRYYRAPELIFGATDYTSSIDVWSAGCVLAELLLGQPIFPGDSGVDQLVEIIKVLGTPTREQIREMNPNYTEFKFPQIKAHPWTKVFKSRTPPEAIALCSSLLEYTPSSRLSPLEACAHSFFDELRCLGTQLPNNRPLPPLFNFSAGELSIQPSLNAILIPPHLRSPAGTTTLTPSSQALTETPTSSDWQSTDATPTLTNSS
Assay [19] shares this target. The note with it: at 1 µM.
The target of assay [20] is Glycogen synthase kinase-3 beta (Homo sapiens) (UniProt P49841). The note with it: at 0.1 µM.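 Further: values are mean percent inhibition of GSK3B activity, from the GSK Published Kinase Inhibitor Set (PKIS) screening dataset.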
Glycogen synthase kinase-3 beta (Homo sapiens), sequence (P49841 whole entry, looked up): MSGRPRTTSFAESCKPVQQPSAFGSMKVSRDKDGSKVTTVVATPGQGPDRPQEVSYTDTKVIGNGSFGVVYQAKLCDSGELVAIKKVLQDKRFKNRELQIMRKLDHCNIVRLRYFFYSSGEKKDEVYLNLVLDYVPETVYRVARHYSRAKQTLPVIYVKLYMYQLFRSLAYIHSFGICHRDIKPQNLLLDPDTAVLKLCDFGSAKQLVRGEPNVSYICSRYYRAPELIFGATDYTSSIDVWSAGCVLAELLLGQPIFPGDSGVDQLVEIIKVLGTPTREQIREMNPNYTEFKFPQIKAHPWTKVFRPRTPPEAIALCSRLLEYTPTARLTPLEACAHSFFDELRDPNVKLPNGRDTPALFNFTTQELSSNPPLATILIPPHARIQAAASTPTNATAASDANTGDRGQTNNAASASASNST

One may read the inhibition as the relative decrease from the control value, in per cent.

SMILES strings stand for the structures.

CDK3/Cyclin E (Homo sapiens), sequence (P24864 whole entry, looked up): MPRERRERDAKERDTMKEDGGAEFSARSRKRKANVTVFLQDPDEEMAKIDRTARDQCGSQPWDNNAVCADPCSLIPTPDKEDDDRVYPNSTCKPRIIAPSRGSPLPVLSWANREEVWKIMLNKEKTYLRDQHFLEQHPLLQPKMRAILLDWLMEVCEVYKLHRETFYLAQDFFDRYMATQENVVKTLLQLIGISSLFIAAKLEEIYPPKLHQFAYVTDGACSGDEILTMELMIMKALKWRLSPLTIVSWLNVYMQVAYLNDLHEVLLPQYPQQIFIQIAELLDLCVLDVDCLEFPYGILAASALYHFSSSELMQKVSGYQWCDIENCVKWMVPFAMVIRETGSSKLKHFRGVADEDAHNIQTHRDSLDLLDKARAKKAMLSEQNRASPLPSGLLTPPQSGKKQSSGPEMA
CDK3/Cyclin E (Homo sapiens), sequence (Q00526 whole entry, looked up): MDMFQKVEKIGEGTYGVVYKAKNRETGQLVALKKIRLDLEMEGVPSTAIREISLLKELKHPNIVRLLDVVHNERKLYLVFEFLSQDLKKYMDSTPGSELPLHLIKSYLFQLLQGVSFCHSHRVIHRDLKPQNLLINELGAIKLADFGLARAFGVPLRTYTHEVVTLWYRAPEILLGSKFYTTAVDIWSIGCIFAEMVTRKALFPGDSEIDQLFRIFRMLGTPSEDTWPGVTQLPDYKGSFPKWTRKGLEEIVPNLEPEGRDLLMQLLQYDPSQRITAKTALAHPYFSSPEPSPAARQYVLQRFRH
Dual specificity protein kinase CLK3 (Homo sapiens), sequence (P49761 whole entry, looked up): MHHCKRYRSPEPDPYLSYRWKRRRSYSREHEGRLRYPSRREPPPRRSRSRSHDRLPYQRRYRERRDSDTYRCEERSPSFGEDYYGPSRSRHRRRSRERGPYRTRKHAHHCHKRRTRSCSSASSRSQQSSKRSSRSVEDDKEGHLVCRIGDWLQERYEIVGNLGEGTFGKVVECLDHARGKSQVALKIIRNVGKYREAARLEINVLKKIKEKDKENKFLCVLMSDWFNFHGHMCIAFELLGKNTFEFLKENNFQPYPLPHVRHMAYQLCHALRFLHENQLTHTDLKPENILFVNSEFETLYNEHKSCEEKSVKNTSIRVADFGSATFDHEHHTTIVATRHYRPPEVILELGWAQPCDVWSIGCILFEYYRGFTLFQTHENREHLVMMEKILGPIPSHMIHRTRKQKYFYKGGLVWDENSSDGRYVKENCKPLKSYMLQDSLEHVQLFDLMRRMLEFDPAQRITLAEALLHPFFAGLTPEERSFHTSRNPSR
Cyclin-dependent kinase 6 (Homo sapiens), sequence (Q00534 whole entry): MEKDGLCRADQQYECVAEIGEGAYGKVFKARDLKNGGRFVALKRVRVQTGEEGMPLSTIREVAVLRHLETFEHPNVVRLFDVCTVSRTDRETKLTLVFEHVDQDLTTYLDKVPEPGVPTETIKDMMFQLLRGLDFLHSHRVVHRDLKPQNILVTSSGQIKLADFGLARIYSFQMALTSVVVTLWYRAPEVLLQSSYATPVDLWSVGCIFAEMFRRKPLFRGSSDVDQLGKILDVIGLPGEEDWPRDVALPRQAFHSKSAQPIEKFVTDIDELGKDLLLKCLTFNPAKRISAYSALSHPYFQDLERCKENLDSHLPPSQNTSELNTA
Cyclin-dependent kinase 4 (Homo sapiens), sequence (P11802 whole entry): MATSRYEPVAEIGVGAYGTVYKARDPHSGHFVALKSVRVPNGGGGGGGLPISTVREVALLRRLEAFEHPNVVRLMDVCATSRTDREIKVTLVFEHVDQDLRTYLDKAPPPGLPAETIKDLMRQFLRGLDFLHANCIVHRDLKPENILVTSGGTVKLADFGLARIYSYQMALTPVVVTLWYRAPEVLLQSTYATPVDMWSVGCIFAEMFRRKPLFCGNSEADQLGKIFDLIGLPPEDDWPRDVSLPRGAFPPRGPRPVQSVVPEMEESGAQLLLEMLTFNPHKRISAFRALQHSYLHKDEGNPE

On to `CCc1nccc2c1nc(-c1nonc1N)n2CC`, for which the inhibition is -0.63% in assay [1]; 1.93% in assay [2]; 2.76% in assay [3]; 1.21% in assay [4]; 2.65% in [5]; -8.01% in assay [6]. Also, the inhibition in assay [7] was -0.61%; in assay [8], 1.1%; in assay [9] it was 2.67%; in assay [10] it was -0.31%; in assay [11], 2.23%; in assay [12] it was 2.9%. Besides, the inhibition is 7.05% in [13]; 2.47% in [14]; 6.3% in [15]; -0.4% in assay [16]; 3.18% in [17]; 0.44% in assay [18]. Also, the inhibition in [19] was determined as 7.97%; in assay [20], 2.74%.
Take `Fc1ccc(-c2ncn(CCCN3CCOCC3)c2-c2ccncc2)cc1`: the inhibition in assay [1] was 1.42%; in assay [2], 0.02%; in assay [3], 5.08%; in assay [4] it was 1.43%; in assay [5], 3.98%; in [6] it was -8.34%. In addition, the inhibition was -1.04% in assay [7]; 1.11% in assay [8]; 2.52% in assay [9]; -1.43% in assay [10]; 0.51% in assay [11]; -0.26% in assay [12]. For the same compound, the inhibition in assay [13] is 0.01%; in assay [14], -0.42%; in [15] it was -0.19%; in assay [16], -0.03%; in assay [17] it was 0.55%; in assay [18], -0.11%. Moreover, the inhibition in assay [19] is 4.21%; in assay [20], -0.54%.
Turning to `CCc1cccc(CC)c1/C=C/c1cncc(C(=O)NC)c1`, the inhibition in assay [1] stood at 1.62%; in [2], 3.61%; in [3], 4.03%; in assay [4], 0.43%; in assay [5], 1.68%; in assay [6] it was 3.11%. In addition, the inhibition is 2.84% in assay [7]; -1.55% in assay [8]; 3.8% in assay [9]; 1.35% in [10]; 1.66% in assay [11]; 1.88% in assay [12]. Moreover, the inhibition turned out to be 5.03% in [13]; 1.08% in assay [14]; 3.49% in assay [15]; 2.13% in assay [16]; 2.5% in assay [17]; 2.14% in assay [18]. Also, the results for the inhibition in assay [19] and in assay [20] were 6.98% and 2.21%, respectively.
`COc1ccc(-c2ccc3c(NC(=O)C4CC4)n[nH]c3n2)cc1`: the inhibition in assay [1] was 3.03%; in assay [2] it was 1.65%; in assay [3], 11.4%; in assay [4] it was 0.42%; in [5] it was 2.12%; in [6], 5.98%. Also, the inhibition in [7] turned out to be 38%; in assay [8], 0.68%; in assay [9], 1.56%; in assay [10], 0.83%; in [11], 2.15%; in [12] it was 0.91%. Also, the inhibition in assay [13] was 1.49%; in assay [14], -0.93%; in assay [15], 0.04%; in assay [16], 1.19%; in [17], 2.63%; in assay [18] it was 3.01%. In addition, the inhibition in assay [19] turned out to be 8.2%.
As for `O=C1NC(=O)C(c2cccc(Cl)c2)=C1Nc1ccc(Cl)c(C(=O)O)c1`, the inhibition in assay [1] is -3.39%; in [2] it was 1.47%; in assay [3] it was 1.74%; in assay [4] it was -0.04%; in assay [5] it was 1.05%; in assay [6], -2.3%. Moreover, the inhibition in [7] was 1.32%; in assay [8], 3.2%; in [9], 0.9%; in [10] it was 1.12%; in assay [11], 2.4%; in [12], 1.22%. Moreover, the inhibition was 5.02% in assay [13]; -0.3% in assay [14]; 1.57% in assay [15]; 1.93% in assay [16]; 2.84% in [17]; 32.8% in assay [18]. Further, the inhibition in assay [19] came out at 77.5%.
Regarding `CCS(=O)(=O)c1ccc(OC)c(Nc2ncc(-c3ccccc3Cl)o2)c1`, the inhibition in [1] was -0.99%; in [2], -0.77%; in [3] it was -0.72%; in assay [4] it was 0.11%; in assay [5] it was 0.87%; in assay [6], 4.47%. In addition, the inhibition came to 3.06% in assay [7]; 4.19% in [8]; 34.1% in assay [9]; 0.66% in [10]; 8.78% in assay [11]; 0.71% in [12]. The inhibition was 5.06% in assay [13]; 1.56% in assay [14]; 5.7% in assay [15]; 1.98% in [16]; 11.8% in assay [17]; 0.38% in [18]. The inhibition in assay [19] was 1.64%; in [20], 1.56%.
On to `FC(F)(F)c1cccc(Nc2nccc(-c3cnn4nc(-c5ccccc5)ccc34)n2)c1`, for which the inhibition in [1] stood at 2.5%; in [2], 1.39%; in assay [3], 5.84%; in assay [4], 0.4%; in assay [5], 3.29%; in assay [6], 0.39%. Further, the inhibition in assay [7] worked out at 2.53%; in [8], 57.2%; in assay [9], 92.1%; in assay [10], 1.66%; in [11] it was 6.92%; in [12], 1.59%. Also, the inhibition in assay [13] amounted to 8.11%; in assay [14], 0.33%; in [15], 8.12%; in assay [16], 1.14%; in [17], 0.09%; in [18], 23.5%. The inhibition in assay [19] stood at 67.8%.
